Results published in PubChem BioAssay AID1159580 (chemical genetic matrix, 2015).
Out of some 5,500 compounds screened, about 2,000 (36%) were called active. Inconclusive results (about 18%) are left out. No stated cut-off is given here; in the data, active means normalized growth mostly below about 0.91 (no sharp cut-off); inconclusive means no clear call, values can overlap the other calls; inactive means mostly above about 0.92. Some of the results follow.

Test: chemical genetic growth profiling, strain panel (AID 1159580);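 further: tested at 20 µM; growth read once vehicle control cultures reached saturation at 30 °C; 1 = growth at the plate median or of vehicle wells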
Conditions: S. cerevisiae deletion strains, growth OD

Measured: normalized growth

OCC(O)Cc1ccc2c(c1)OCO2 (stereo not drawn)
inactive: locus YAL013W, strain DEP1, stronger effect = lower value 1.02 | locus YAL021C, strain ccr4, stronger effect = lower value 1.02 | locus YAL026C, strain drs2, stronger effect = lower value 0.985 | locus YAL030W, strain snc1, stronger effect = lower value 1 | locus YBL061C, strain skt5, stronger effect = lower value 0.997 | locus YBR009C, strain hhf1, stronger effect = lower value 1.01 | locus YBR021W, strain FUR4, stronger effect = lower value 1.02 | locus YBR023C, strain chs3, stronger effect = lower value 1.01 | locus YBR171W, strain sec66, stronger effect = lower value 1.01 | locus YBR229C, strain ROT2, stronger effect = lower value 1.01 | locus YBR231C, strain swc5, stronger effect = lower value 0.992 | locus YBR279W, strain paf1, stronger effect = lower value 1 | locus YCL011C, strain gbp2, stronger effect = lower value 1 | locus YCL016C, strain dcc1, stronger effect = lower value 1 | locus YCL029C, strain bik1, stronger effect = lower value 0.997 | locus YCL069W, strain vba3, stronger effect = lower value 0.981 | locus YCR088W, strain abp1, stronger effect = lower value 0.993 | locus YDL005C, strain med2, stronger effect = lower value 0.999 | locus YDL035C, strain GPR1, stronger effect = lower value 1.02 | locus YDL040C, strain nat1, stronger effect = lower value 0.998 | locus YDL074C, strain BRE1, stronger effect = lower value 1.05 | locus YDL101C, strain DUN1, stronger effect = lower value 1.02 | locus YDL134C, strain PPH21, stronger effect = lower value 1.01 | locus YDL185W, strain tfp1, stronger effect = lower value 0.999 | locus YDL192W, strain arf1, stronger effect = lower value 0.999 | locus YDR001C, strain nth1, stronger effect = lower value 0.997 | locus YDR069C, strain doa4, stronger effect = lower value 0.979 | locus YDR101C, strain arx1, stronger effect = lower value 0.989 | locus YDR137W, strain rgp1, stronger effect = lower value 0.993 | locus YDR150W, strain NUM1, stronger effect = lower value 1.02 | locus YDR159W, strain sac3, stronger effect = lower value 0.971 | locus YDR162C, strain NBP2, stronger effect = lower value 1.03 | locus YDR195W, strain ref2 0.966 | locus YDR297W, strain sur2, stronger effect = lower value 1.01 | locus YDR318W, strain mcm21, stronger effect = lower value 0.991 | locus YDR334W, strain swr1, stronger effect = lower value 1 | locus YDR335W, strain msn5, stronger effect = lower value 0.996 | locus YDR388W, stronger effect = lower value 1 | locus YDR392W, strain spt3, stronger effect = lower value 1.02 | locus YDR502C, strain sam2, stronger effect = lower value 1 | locus YEL003W, strain gim4, stronger effect = lower value 1.01 | locus YEL037C, strain rad23, stronger effect = lower value 1.01 | locus YEL061C, strain CIN8 (second series), stronger effect = lower value 1 | locus YEL061C, strain CIN8, stronger effect = lower value 1.01 | locus YER015W, strain faa2, stronger effect = lower value 1 | locus YER016W, strain bim1, stronger effect = lower value 1 | locus YER110C, stronger effect = lower value 0.996 | locus YER111C, strain swi4, stronger effect = lower value 0.997 | locus YER155C, strain BEM2 (second series), stronger effect = lower value 0.993 | locus YER155C, strain BEM2, stronger effect = lower value 1.01 | locus YER167W, strain BCK2, stronger effect = lower value 1.01 | locus YFR010W, strain ubp6, stronger effect = lower value 1.01 | locus YGL078C, strain dbp3, stronger effect = lower value 1 | locus YGL086W, strain mad1, stronger effect = lower value 0.993 | locus YGL167C, strain pmr1, stronger effect = lower value 1 | locus YGL173C, strain kem1, stronger effect = lower value 0.991 | locus YGL227W, strain vid30, stronger effect = lower value 0.985 | locus YGL240W, strain doc1, stronger effect = lower value 0.984 | locus YGL248W, strain PDE1, stronger effect = lower value 1.01 | locus YGL253W, strain hxk2, stronger effect = lower value 1 | locus YGR078C, strain PAC10, stronger effect = lower value 1.02 | locus YGR135W, strain pre9, stronger effect = lower value 1.01 | locus YGR229C, strain SMI1, stronger effect = lower value 1.02 | locus YGR252W, strain gcn5, stronger effect = lower value 1 | locus YHR013C, strain ard1, stronger effect = lower value 1.01 | locus YHR027C, strain rpn1, stronger effect = lower value 1 | locus YHR030C, strain SLT2, stronger effect = lower value 1.01 | locus YHR079C, strain IRE1 (second series), stronger effect = lower value 0.991 | locus YHR094C, strain hxt1, stronger effect = lower value 0.999 | locus YHR129C, strain ARP1, stronger effect = lower value 1.01 | locus YHR142W, strain chs7, stronger effect = lower value 1.01 | locus YHR200W, strain rpn10, stronger effect = lower value 1 | locus YIL066C, strain RNR3, stronger effect = lower value 1.02 | locus YIL073C, strain SPO22, stronger effect = lower value 1.04 | locus YIL125W, strain kgd1, stronger effect = lower value 1.02 | locus YIR030C, strain dcg1, stronger effect = lower value 1 | locus YJL092W, strain hpr5, stronger effect = lower value 0.998 | locus YJL095W, strain BCK1 (second series), stronger effect = lower value 1 | locus YJL095W, strain BCK1, stronger effect = lower value 1.04 | locus YJL115W, strain asf1, stronger effect = lower value 1 | locus YJL129C, strain trk1, stronger effect = lower value 0.989 | locus YJL134W, strain LCB3, stronger effect = lower value 1.01 | locus YJL154C, strain vps35, stronger effect = lower value 1 | locus YJL164C, strain tpk1, stronger effect = lower value 1.01 | locus YJL166W, strain qcr8, stronger effect = lower value 1.02 | locus YJL168C, strain set2, stronger effect = lower value 0.994 | locus YJL187C, strain SWE1 (second series), stronger effect = lower value 1.03 | locus YJL187C, strain SWE1, stronger effect = lower value 0.982
